This is a sample that favours compounds with a hit; in the whole collection about 10% have one here.
FLuc inh – blocks purified firefly luciferase enzyme activity; AID 1347043; purified P. pyralis luciferase, luminescence, biochemical; Potency, µM (highest dose often 115 µM), usual class: inhibitors; actives 2.5% (n = 76,000); also: nearly all actives have a fitted effect of over 65% in size
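Purified 10nM P. pyralis luciferase with 10uM D-luciferin and 10uM ATP in 50mM Tris acetate pH 7.5, 10mM Mg acetate, 0.01% Tween-20, 0.05% BSA. qHTS titration; luminescence read by CCD imager.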
GPT2 inh – blocks human glutamate pyruvate transaminase 2; Q8TD30; Recombinant GPT2, coupled pyruvate oxidase/HRP Amplex Red fluorescence; actives 0.25% (n = 100,000); Potency, µM (titrated, usually from 57.7 µM), inactives show top-dose activity change, negative = inhibition, actives largely listed as inhibitors; AID 1671188; also: nearly all actives have a fitted effect of over 60% in size
Target sequence (Q8TD30 whole entry, looked up): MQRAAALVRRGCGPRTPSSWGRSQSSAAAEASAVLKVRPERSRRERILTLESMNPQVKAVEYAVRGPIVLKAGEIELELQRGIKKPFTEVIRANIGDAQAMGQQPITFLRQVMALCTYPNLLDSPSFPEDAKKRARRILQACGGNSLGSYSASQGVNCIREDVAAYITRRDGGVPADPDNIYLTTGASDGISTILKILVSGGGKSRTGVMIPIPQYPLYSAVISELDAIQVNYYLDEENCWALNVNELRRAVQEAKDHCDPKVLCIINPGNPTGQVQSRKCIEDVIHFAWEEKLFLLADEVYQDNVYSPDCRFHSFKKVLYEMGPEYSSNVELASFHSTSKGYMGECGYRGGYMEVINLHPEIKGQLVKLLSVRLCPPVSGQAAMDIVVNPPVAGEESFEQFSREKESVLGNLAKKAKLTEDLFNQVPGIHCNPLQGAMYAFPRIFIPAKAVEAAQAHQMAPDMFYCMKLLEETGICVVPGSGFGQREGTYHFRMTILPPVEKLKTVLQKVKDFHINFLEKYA
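Fluorescence of coupled pyruvate oxidase/HRP/Amplex Red system (50uM Amplex, 30 min, dark) reports pyruvate formed by GPT2. Enzyme reaction: 10ng/uL GPT2, 2mM L-alanine, 250uM a-KG, 30 min room temperature, pH 7.5; 50uM AOA control.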
HEK293 tox – HEK 293 cell cytotoxicity; Potency, µM (titrated, usually from 115 µM), inactives show at the highest dose activity change, negative = cytotoxicity, hits mostly inhibitors; actives 6.6% (n = 94,000); HEK 293 viability, ATP luminescence (CellTiter-Glo), 48-72 h; also: nearly all actives have a fitted effect of over 60% in size
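HEK 293 seeded at 250 cells/well receive compound via pintool. After 48 or 72 hr at 37 degree Celsius, 5% CO2 and 95% humidity, CellTiter-Glo is dispensed and luminescence read following 10 min at room temperature.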
3T3 cytotox – cytotoxic compounds in NIH 3T3 cells | NIH 3T3 viability, CellTiter-Glo ATP luminescence, 48-72 h | Potency, µM (highest dose often 96.7 µM), without a hit: at the highest dose activity change, negative = cytotoxicity, usual class: inhibitors | actives 4.3% (n = 94,000) | AID 1345082; also: nearly all actives have a fitted effect of over 55% in size
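NIH 3T3 cells at 400 cells/well received 23 nL of compound by pintool and were incubated 48 or 72 h at 37 °C. Viability was read as ATP-coupled CellTiter-Glo luminescence.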
NPR1 antag – human Npr1 receptor antagonism; HEK293 hNpr1 GloSensor cGMP, ANP-stimulated luminescence; Potency, µM (highest dose often 46.3 µM), for inactives: at the highest dose activity change, negative = inhibition, hits mostly inhibitors; actives 1.6% (n = 76,000); AID 1347048; calls by dose curve; also: nearly all actives have a fitted effect of over 60% in size
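HEK293 cells stably expressing human Npr1 and cGMP GloSensor pGS-40F, loaded 2 h with 2% GloSensor reagent, given compound 30 min at room temperature. Luminescence read before and 20 min after 0.1 nM hNppA.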
The depositor's hits bear a star; i = inactive; u = inconclusive; x = not tested or not shown; [ ] = another dose, or the depositor's remark. Unless noted, calls follow the shape of the dose curve; as a rule, active = well fitted curve in the direction sought with a large enough effect; inconclusive = small, poorly fitted or top-dose-only effect, or another doubt; inactive = no such curve, though single readings can be large; an effect the other way counts as inactive or inconclusive. % is scaled to controls: 0 for no effect and ±100 for the full control effect; potency is read from the fitted curve at half-maximal effect.

SMILES	FLuc inh	GPT2 inh	HEK293 tox	3T3 cytotox	NPR1 antag
C=CCNC(=O)CCc1c(C)nn(-c2ccc(F)cc2)c1Oc1ccc(F)cc1F	i	i	35µM*	u	-14%
Cc1noc(C)c1CC(=O)NC1CCCc2c1[nH]c1ccc(F)cc21 (centres undefined)	i	0%	u	u	-4%
CC(=O)N1CCCC(C(=O)N2CCC(c3nc4ncccc4[nH]3)CC2)C1 (centres undefined)	x	u	i	2%	x
COCCCNC(=O)C1CCCN1Cc1cccc(-c2ccc(C)c(Cl)c2)c1 (centres undefined)	x	x	u	40µM*	x
CO[C@H]1C(=O)N(C(C)C)[C@H]1C1CCN(S(=O)(=O)c2cccc3nsnc23)CC1	x	i	-28%	-27%	x
O=C(N[C@H]1CO[C@H]2[C@@H]1OC[C@@H]2Nc1nccc(-c2ccco2)n1)c1ccco1	i	-13%[88.5 µM]	u	-23%[138 µM]	-8%[70.6 µM]
CN1CC2(CCN(C(=O)c3cccc(C#N)c3)CC2)CC1CN1CCOCC1 (centres undefined)	x	-7%	-6%	-11%	x
COc1ccc(-c2cc3c(ccn3C)c(C(=O)NCc3cccnc3)n2)cc1OC	u	-6%[88.5 µM]	u	u	-4%[70.6 µM]
Cc1ccc(CN(C)Cc2ccc(-c3ccccc3)cc2)cc1	i	i	u	u	19%[70.6 µM]
CN1Cc2ccc(NCc3ccccc3)nc2C(C)(C(=O)NCCc2cnc[nH]2)C1 (centres undefined)	i	2%[88.5 µM]	u	u	0%[70.6 µM]
CN1C[C@@H](NC(=O)Nc2ccccc2)C[C@H]1c1nc(Cc2ccccc2)no1	45µM*	i	u	u	-2%[70.6 µM]
CC(=O)Nc1cccc(-c2cc(C(=O)NCc3c(C)cc(C)[nH]c3=O)c3c(c2)N(C(C)C)CCO3)c1	i	3%	u	45µM*	1%
COc1ccccc1-c1ccc(CN2CCC(NC(=O)Cc3cccc(Cl)c3)C2)cc1 (centres undefined)	x	0%	u	u	x
COc1ccc(CN2CCNc3cnc(OCc4cccnc4)cc3C2)cc1	i	i	u	-23%[138 µM]	u
O=C(NCc1ccc(F)cc1)c1nc(-c2cccnc2)c2ccccn12	x	-9%	u	u	x
Cc1cccc(C(=O)N2CCC(Cc3nc(-c4cnccn4)no3)CC2)c1	i	i	-16%	-40%	-9%
O=C(NCc1ccc(F)cc1F)C1CCN(C(=O)c2ncn3c2COC(c2ccc(F)cc2)C3)CC1 (centres undefined)	u	3%	-9%	-17%	-12%
N#Cc1ccnc(Nc2cc(C3CCN(C4COC4)CC3)cc(N3CCC(F)(F)C3)n2)c1	x	3%	x	x	x
COCCn1c(C)nnc1-c1cc(-c2ccc(OC)c(OC)c2)ccn1	i	i	2%[172 µM]	89µM*	2%[70.6 µM]
COc1ccc(-c2cc(N3CCC(NC(=O)c4ccc5c(c4)OCO5)C3)n[nH]2)cc1 (centres undefined)	i	i	79µM*	u	-7%
COc1ccc(-c2cc(N3CCC(NC(=O)c4ccc5cc[nH]c5c4)CC3)n[nH]2)cc1	i	i	u	40µM*	-29%
COc1ccc([C@H]2C[C@@H](O)[C@@H](O)[C@@H]2NC(=O)c2nc3ccccc3s2)cc1	45µM*	-3%[88.5 µM]	u	-27%[138 µM]	-26%[70.6 µM]
COCCn1cc(C(=O)NC2CCCc3c2[nH]c2ccccc32)c2ccccc2c1=O (centres undefined)	i	u	45µM*	u	-6%
COCCCNC(=O)C1(C)CN(Cc2ccccc2)Cc2ccc(NCC(C)C)nc21 (centres undefined)	i	2%[88.5 µM]	89µM*	u	5%[70.6 µM]
CS(=O)(=O)N1CCC(Cc2ccc(C(=O)NCCc3ccccc3)cc2)CC1	x	-4%	11µM*	u	x
CNC(=O)c1cn2cc(-c3ccc(F)cc3)sc2n1	x	-13%	u	u	x
CC(=O)N[C@H]1C[C@@H](Cc2cc(C(C)(C)C)on2)C1(C)C	i	-2%[88.5 µM]	1%[230 µM]	u	3%[70.6 µM]

Bioassay records deposited in PubChem BioAssay by National Center for Advancing Translational Sciences (NCATS).
